Source: PubChem (National Center for Advancing Translational Sciences (NCATS))
The list is not random: actives were taken first. Their share in the collection is about 1.8%.
GLP-1R inv ag = acts as inverse agonist at human GLP-1 receptor; hit rate 1.6% among 410,000; P43220; Potency, µM (highest dose often 38.3 µM), without a hit: at the highest dose activity change, negative = inhibition, actives largely listed as inhibitors; HEK293 GLP-1R CRE-luciferase, luminescence, 24 h; GLP-1R form is constitutively active; also: % is scaled to controls: 0 for no effect and ±100 for the full control effect; nearly all actives have a fitted effect of over 55% in size
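Using stably transfected HEK293 (constitutively active GLP-1R, cAMP-luciferase reporter), compounds were incubated 24 hr and luciferase measured by luminescence.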
Tb PFK inh = T. brucei PFK enzyme inhibition | Potency, µM (top dose mostly 57.5 µM), inactives show at the top dose activity, negative = inhibition, hits mostly inhibitors | hit rate 0.17% among 330,000 | T. brucei PFK, ADP-Glo luminescence;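 also: 0% = uninhibited 1x PFK enzyme wells and -100% = no-enzyme wells; nearly all actives have a fitted effect of over 60% in size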
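1.25 nM PFK with 0.5 mM F6P and 0.1 mM ATP in 0.1 M TEA pH 8.0, 5 mM MgCl2, incubated 45 min at room temperature; ADP measured by ADP-Glo luminescence; compounds titrated up to 57 uM.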
PGK inhibitor = blocks T. brucei phosphoglycerate kinase | PGK/GAPDH coupled, Kinase-Glo luminescence, 60 min | Potency, µM (top dose mostly 57.5 µM), for inactives: at the top dose activity change, negative = inhibition, actives largely listed as inhibitors | hit rate 0.043% among 380,000; also: % is scaled to controls: 0 for no effect and ±100 for the full control effect; nearly all actives have a fitted effect of over 60% in size
Target sequence (P07378 whole entry, looked up): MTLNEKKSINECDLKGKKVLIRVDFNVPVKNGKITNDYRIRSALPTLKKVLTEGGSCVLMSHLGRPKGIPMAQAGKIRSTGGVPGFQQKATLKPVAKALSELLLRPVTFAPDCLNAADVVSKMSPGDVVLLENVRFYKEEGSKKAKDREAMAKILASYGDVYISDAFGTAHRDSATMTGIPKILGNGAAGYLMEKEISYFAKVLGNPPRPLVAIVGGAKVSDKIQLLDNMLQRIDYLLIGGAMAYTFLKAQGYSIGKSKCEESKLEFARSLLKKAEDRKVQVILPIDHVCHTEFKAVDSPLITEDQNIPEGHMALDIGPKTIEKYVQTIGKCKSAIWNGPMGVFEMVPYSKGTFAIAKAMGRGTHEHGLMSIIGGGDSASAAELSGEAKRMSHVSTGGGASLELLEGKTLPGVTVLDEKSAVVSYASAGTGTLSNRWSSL
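Luminescent ATP detection (Kinase-Glo Plus) follows a 60-minute room-temperature incubation, with wells lacking PGK as controls. Buffer: 100 mM TEA (pH 7.6), 5 mM MgCl2, 0.01% Tween-20. Coupling enzyme GAPDH (100 nM final) supplies unstable 1,3-BPG in-well.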
GLP-1R agonist = agonists of human GLP-1 receptor; P43220; HEK293 GLP-1R CRE-luciferase, luminescence, 4-6 h; cells express a hypersensitive GLP-1R form; Potency, µM (series often up to 45.6 µM), for the others: at the highest dose activation, actives largely listed as activators; hit rate 0.007% among 380,000; also: % of control where 0% means no effect
HEK293 tox = cytotoxicity counter-screen for GLP-1 receptor inverse agonists; HEK293 cAMP-luciferase reporter cells, luminescence, 24 h; Potency, µM (series often up to 38.3 µM), for the others: top-dose activity change, negative = inhibition, usual class: inhibitors; hit rate 0.13% among 410,000;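 also: loss of luciferase light is scored as toxicity; % is scaled to controls: 0 for no effect and ±100 for the full control effect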
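Luminescence readout: signal drop marks cytotoxicity. Plated cells grew 12 h at 37 °C, 5% CO2, received 23 nL compound for 24 h, then got luciferase reagent, read after 12 min at RT.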
Pin1 inh = blocks the human prolyl isomerase Pin1 | hit rate 0.009% among 390,000 | AID 504891 | Pin1 FP peptide displacement, HiFluor488, 10 min | Potency, µM (doses to about 115 µM), inactives show at the highest dose activity, negative = inhibition, actives largely listed as inhibitors; active = well fitted inhibition curve with a large enough effect in the polarisation, with a control signal flat, not every such curve was filed as active; inconclusive = small, poorly fitted or top-dose-only effect, or effect the other way, or a change in a side signal; inactive = no such curve, though single readings can be large or run the other way; the % refers to the polarisation; also: % is scaled to controls: 0 for no effect and ±100 for the full control effect
Target sequence (Q13526 whole entry, looked up): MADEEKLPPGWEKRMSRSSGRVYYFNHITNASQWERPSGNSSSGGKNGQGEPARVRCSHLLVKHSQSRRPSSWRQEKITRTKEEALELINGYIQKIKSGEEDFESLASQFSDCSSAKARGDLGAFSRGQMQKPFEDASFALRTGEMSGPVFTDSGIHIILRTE
* marks the source's active call; other numbers are inactive results; i = inactive; u = inconclusive; x = no result shown. Unless noted, calls follow the shape of the dose curve; as a rule, active = well fitted curve in the direction sought with a large enough effect; inconclusive = small, poorly fitted or top-dose-only effect, or another doubt; inactive = no such curve, though single readings can be large; an effect the other way counts as inactive or inconclusive. Potency is read from the fitted curve at half-maximal effect.

SMILES	GLP-1R inv ag	Tb PFK inh	PGK inhibitor	GLP-1R agonist	HEK293 tox	Pin1 inh
Cc1cccc(-n2cc(CN3CCN(Cc4nccn4C)CC3)c(-c3cccc(F)c3)n2)c1	4.5µM*	-3%	7%	14%	u	-2%
CCCCNC(=O)CSc1nc2ccccc2nc1Cc1ccc(C)cc1	0%	x	-1%	2%	5%	3%
CC(C)(C)OC(=O)N1CCC(c2cc(-c3cccs3)n[nH]2)CC1	10µM*	0%	0%	21%	-4%	u
COc1ccc(C2Nc3ccccc3C(=O)N2Cc2ccccc2)cc1COc1ccc(C)cc1 (stereo not given)	x	x	x	x	x	8%
CCOc1ccccc1NC(=O)CCN(c1ccc(C)cc1)S(=O)(=O)c1ccccc1	11µM*	-1%	-3%	5%	12%	7%
COc1ccccc1C(CNC(=O)CCNS(=O)(=O)c1ccc(Br)cc1)N1CCCC1 (stereo not given)	10µM*	x	-12%	8%	-14%	-3%
Cc1ccc(C)c(N2CCN(C(=S)Nc3ccc4nc(N5CCN(C)CC5)cc(C)c4c3)CC2)c1	2.5µM*	-1%	-6%	8%	-14%	-10%
CCCCN(C(=O)c1ccc2c(c1)OCO2)c1ccccc1	10µM*	-6%	i	12%	5%	-6%
CC(=O)Nc1cccc(OC2=NS(=O)(=O)c3ccccc32)c1	x	x	x	x	x	-2%
COCc1c(C(=O)OCC(=O)N2c3ccccc3CC2C)oc2ccccc12 (stereo not given)	0%	-4%	-5%	2%	0%	-8%
CC1CCN(Cc2c(C(=O)N/N=C/c3cc(Br)ccc3O)nnn2-c2nonc2N)CC1	4µM*	6%	1%	-1%	124%	1%
COc1ccccc1C(=O)COC(=O)C1(C)CC1(Cl)Cl (stereo not given)	10µM*	1%	i	1%	10%	0%
c1ccc(COc2cccc(-c3cc4nc(NCCOc5ccccc5)ccn4n3)c2)cc1	10µM*	x	x	3%	6%	x
CC(C)c1nn2c(=O)cc(COC(=O)c3ccc(NC(=O)C4CCCCC4)cc3)nc2s1	-9%	x	2%	x	-9%	-5%
CC(Sc1nc2sc3c(c2c(=O)n1-c1ccccc1)CCCC3)C(=O)O (stereo not given)	33%	2%	-2%	1%	-6%	0%
Cc1ccc(Cl)cc1N1CCN(C(=O)C2CCCN(Cc3nc(-c4cccc(Cl)c4)oc3C)C2)CC1 (stereo not given)	4µM*	x	-1%	x	2%	8%
OC(COCC(F)(F)C(F)(F)C(F)(F)C(F)F)Cn1c2ccc(Cl)cc2c2cc(Cl)ccc21 (stereo not given)	1.8µM*	-6%	i	-5%	u	6%
CC(C)CC1NC(=S)N(Cc2ccccc2)C1=O (stereo not given)	2.8µM*	0%	9%	-2%	-22%	-1%
CSc1nc2sc3c(c2c(=O)n1-c1ccccc1C)CCCC3	4.5µM*	x	-7%	x	0%	0%
CCOc1ccc(N(CC(=O)NC2CC3CCC2C3)S(=O)(=O)c2ccccc2)cc1 (stereo not given)	18%	-1%	i	1%	-4%	-2%
Cc1cc(Nc2ccc(Cl)cc2)n(-c2ccccc2)n1	2.8µM*	-1%	-9%	1%	-4%	2%
CC1C(=O)N(Cc2cn(Cc3ccco3)nn2)CCS(=O)(=O)N1Cc1ccc(-c2ccc(Cl)cc2)cc1 (stereo not given)	11µM*	x	8%	-2%	-20%	x
C=C(Br)Cn1c(CC)nc2ccccc21	u	-2%	-1%	9%	22%	-6%
CN1CCN(C2CCCCC2NS(=O)(=O)c2ccccc2)CC1 (stereo not given)	-6%	-6%	-5%	-1%	-1%	-3%
O=C(C1CCN(Cc2cc(Cl)ccc2O)CC1)N1CCN(Cc2ccccc2)CC1	7.1µM*	-2%	9%	-8%	-2%	-8%
SMILES	GLP-1R inv ag	Tb PFK inh	PGK inhibitor	GLP-1R agonist	HEK293 tox	Pin1 inh
COC(=O)c1cc(NC(=O)Cn2ncc3c([nH]c4ccccc43)c2=O)cc(C(=O)OC)c1	15%	x	10%	x	-17%	-5%
c1ccc(-c2cc(-c3ccc(N4CCOCC4)cc3)nc3ccccc23)cc1	8%	-1%	-8%	8%	38%	-3%
CC(=O)c1ccc(NC(=O)c2ccc(-c3nc(CSc4ccccc4)c(C)o3)cc2)cc1	-3%	x	0%	x	-1%	32%
Cn1nnnc1Sc1ncnc2scc(-c3ccccc3S(C)(=O)=O)c12	x	x	x	x	x	-4%
CCOc1cccc2sc(N(CCCN(C)C)C(=O)c3ccc(S(=O)(=O)N(C)CC4CCCO4)cc3)nc12 (stereo not given)	u	1%	i	6%	-7%	-27%
O=C(c1ccc(S(=O)(=O)Cc2ccccc2Cl)c([N+](=O)[O-])c1)N1CCN(c2ccccn2)CC1	10µM*	-6%	-6%	-1%	-4%	6%
CCOc1nc(Nc2ccc(OC)c(Cl)c2)nc(N2CCN(c3ccc(OC)cc3)CC2)n1	4.5µM*	4%	-11%	11%	21%	1%
Cc1cccc(Oc2ccc(S(=O)(=O)N3CCCCC3)cc2N)c1	10µM*	-1%	-6%	19%	-16%	2%
Cc1cc(C)c(C)c(N=Nc2nc3ccccc3n2C)c1C	7.9µM*	4%	-2%	19%	u	-2%
COc1ccc(Cl)cc1NC(=O)CN(C)S(=O)(=O)c1ccc(Br)s1	-11%	x	2%	x	5%	2%
O=C(O)COc1nn(Cc2ccccc2)c2ccccc12	x	x	x	0%	x	x
N#CCC(=O)N/N=C\c1cccc(OC/C=C/c2ccccc2)c1	3.2µM*	3%	i	0%	2%	16%
O=C(O)Cn1cnc2c(OCc3ccccc3)ncnc21	9%	5%	-8%	-3%	0%	-1%
CCCCNC(=O)c1ccc(NS(=O)(=O)c2ccccc2)cc1	0%	-1%	0%	2%	5%	8%
Cc1cc(N/N=C/c2cccc(Cl)c2)nc(NCc2ccccc2)n1	11µM*	1%	-8%	1%	u	1%
COc1cccc(C(=O)Nc2nc(-c3nnn(-c4cc(C)ccc4C)c3C)ns2)c1	-12%	x	-6%	x	4%	10%
Cc1ccc(NC(CNS(=O)(=O)c2ccc(Cl)cc2)c2ccccc2)cc1 (stereo not given)	u	0%	i	-26%	6%	0%
Cc1cc(C)nc(S/C=C/C(=O)c2ccccc2F)n1	u	-8%	-9%	2%	3.5µM*	23%
COc1ccc(N(C(=O)c2ccccc2C)S(=O)(=O)c2cccs2)cc1	u	-4%	-6%	7%	-41%	23%
OCCN1CCN(CC(O)COC(c2ccc(F)cc2)c2ccc(F)cc2)CC1 (stereo not given)	3.5µM*	-7%	8%	5%	-16%	1%
